Test results published in PubChem BioAssay (Tox21).
Values joined by “and” are separate entries in the source; they are usually repeats but may differ in a detail not shown here. Identical values can stand only once. Inconclusive results are not listed. A structure can be active in one record and inactive in another. Active and inactive are the calls of the source. The call rests on the fitted dose curve.

Assay: qHTS assay to identify small molecule antagonists of the sonic hedgehog signaling (Shh) pathway (AID 1259369); further: nearly all actives have a fitted effect of over 45% in size
Conditions: NIH/3T3 Gli1-Luc reporter, Shh antagonist, luminescence 24 h; series mostly up to 92.4 µM; activity change, negative = inhibition: at the top concentration
Excerpt: U.S. Tox21 Program National Center for Advancing Translational Sciences [NCATS] NIH Chemical Genomics Center [NCGC] U.S. Environmental Protection Agency [EPA] National Institutes of Environmental Health Sciences [NIEHS] National Toxicology Program [NTP] U.S. Food and Drug Administration [FDA] Tox21 Assay Overview: The sonic hedgehog (Shh) pathway is essential for normal embryonic development. Dysregulation of the Shh pathway can cause severe developmental defects in organs. Therefore chemicals that interfere with the pathway are potential developmental toxicants. A cell line designated 3T3Gli1-Luc (DMB/OARSA/CFSAN/FDA, Laurel, MD), a NIH/3T3 derived clone containing stably integrated Gli1-Luc reporter is used to detect chemical interference of the Shh pathway, by changes in the expression of the firefly Luc gene under the control of the Gli1 transcriptional response element. This cell line was used to screen Tox21 libraries for identifying and prioritizing the potential developmental toxicants that interfere Shh pathway. Conditioned medium-stimulated mode was used to screen for chemicals inhibiting Shh signaling.
Tox21 Assay Protocol Summary: 3T3 Gli1-Luc cells were dispensed at 2,000 per well in 5uL of culture medium into white solid bottom 1536-well plates (Greiner Bio-One, Monroe, NC) using a Multidrop Combi (Thermo Scientific, Waltham, MA) dispenser. The assay plates were incubated at 37 C and 5% CO2 for 4hr, and then 23nL of compounds dissolved in DMSO and positive control were transferred using a Pintool station (Wako, San Diego, CA). The compound transfer was followed by the addition of 1ul conditioned medium or assay buffer using two separate tips of Flying Reagent Dispenser (FRD, Aurora Discovery, San Diego, CA). The assay plates were incubated at 37C and 5% CO2 for 24hr. For luciferase read, 4uL of Amplite Luciferase reporter gene assay reagent (AAT Bioquest, Inc. Sunnyvale, CA) was added to each well of the assay plates using FRD and incubated at room temperature for 30min. The luminescence signal was measured using a ViewLux plate reader (Perkin Elmer, Shelton, CT).
On the % scale 0 is the no-effect control and ±100 the full control effect; potency means the concentration at half of the fitted maximal effect.

| SMILES | activity change, negative = inhibition | Potency |
| --- | --- | --- |
| C=CCSSCC=C | 0.552% (inactive) |  |
| CN1C[C@H](C(=O)N[C@]2(C)O[C@@]3(O)[C@@H]4CCCN4C(=O)[C@H](Cc4ccccc4)N3C2=O)C=C2c3cccc4[nH]cc(c34)C[C@H]21 |  | 3.87 µM (active) |
| O=C1c2ccccc2C(=O)N1SC(Cl)(Cl)Cl |  | 1.07 µM (active) and 1.93 µM (active) |
| O=S(=O)(c1ccccc1)c1ccccc1 | 34.1% (inactive) |  |
| CC[N+]1(CCOC(=O)C(O)(c2ccccc2)c2ccccc2)CCCCC1 | 20.5% [at 42.5 µM] (inactive) |  |
| CCOP(=O)(O)C(N)=O | 25.1% (inactive) |  |
| CCC1(CCC(C)C)C(=O)NC(=O)NC1=O | -6.4% (inactive) |  |
| Cc1ccccc1 | 19.9% (inactive) |  |
| O=C(O)COc1cc(Cl)c(Cl)cc1Cl |  | inactive |
| C[Si](Cn1cncn1)(c1ccc(F)cc1)c1ccc(F)cc1 |  | 8.92 µM (active) |
| Cc1ncc(C[n+]2csc(CCO)c2C)c(N)n1 | 0.954% (inactive) |  |
| CCCN(CCOc1c(Cl)cc(Cl)cc1Cl)C(=O)n1ccnc1 |  | 6.24 µM (active) |
| CCC(C)(C)O | 6.27% (inactive) |  |
| CCOP(=S)(S)OCC | 11.5% (inactive) |  |
| OCC1CO1 (stereo not given) |  | inactive |
| Cc1ccc2c(C)cccc2c1 | -2.57% (inactive) |  |
| C=CC(C)(CCC=C(C)C)OC(=O)c1ccccc1N (stereo not given) | -25.6% (inactive) |  |
| O=C(O)C(Cl)(Cl)Br | 13.8% (inactive) |  |
| Oc1cccc(Cl)c1 | -21.2% (inactive) |  |
| COc1ccc(C(O)(c2cncnc2)C2CC2)cc1 (stereo not given) | -20.1% (inactive) |  |

| SMILES | activity change, negative = inhibition | Potency |
| --- | --- | --- |
| CCCCCCCCn1sccc1=O |  | 1.37 µM (active) and 1.02 µM (active) |
| O=C=NC1CCCCC1 | 1.33% (inactive) |  |
| CC(O)CN1CCN(CC(=O)[O-])CCN(CC(=O)[O-])CCN(CC(=O)[O-])CC1.[Gd+3] (stereo not given) | 9.18% [at 42.5 µM] (inactive) |  |
| CCOc1cccc(C2(N3CCN(c4ccccc4)CC3)CCC(C)CC2)c1 (stereo not given) | 13.1% (inactive) |  |
| CCCCCCCCCCCCN=C(N)N |  | 0.671 µM (active) |
| O=C1CC[C@@]2(O)[C@H]3Cc4ccc(O)c5c4[C@@]2(CCN3CC2CC2)[C@H]1O5 | 14.2% [at 42.5 µM] (inactive) |  |
| OCCSSCCO | 0.892% (inactive) |  |
| O=C(O)C(F)(F)C(F)(F)C(F)(F)C(F)(F)C(F)(F)F | 0% (inactive) |  |
| CC(Cl)C(=O)O (stereo not given) | 0% (inactive) |  |
| CCOP(=S)(OCC)SCSc1cc(Cl)ccc1Cl | 3.49% (inactive) |  |
| CCCCCl | 9.49% (inactive) |  |
| COc1ccc2c(c1OC)C(=O)O[C@H]2[C@@H]1c2cc3c(cc2CCN1C)OCO3 | 7.08% [at 42.5 µM] (inactive) |  |
| CCCSP(=S)(OCC)Oc1ccc(SC)cc1 (stereo not given) |  | 61.1 µM (active) |
| Cc1nc(N(C)C)nc(OC(=O)N(C)C)c1C | -5.12% (inactive) |  |
| NP(N)(=O)NC(=O)c1ccc(F)cc1 | 33.6% [at 42.5 µM] (inactive) |  |
| COCc1cnc(C2=NC(C)(C(C)C)C(=O)N2)c(C(=O)O)c1 (stereo not given) | 3.04% (inactive) |  |
| OC[P+](CO)(CO)CO |  | 31 µM (active) and inactive |
| O=C(O)c1cc(I)cc(I)c1I | -1.09% (inactive) |  |
| O=C(N[C@H]1CN2CCC1CC2)c1ccc2c(c1)OCCO2 | 22.5% (inactive) |  |
| COC1CC(=C(c2cccs2)c2cccs2)C[N+](C)(C)C1 (stereo not given) | 11.8% [at 42.5 µM] (inactive) |  |
